# Screens: PubChem BioAssay, National Center for Advancing Translational Sciences (NCATS)
# Luc counter = Counterscreen for Luciferase (Kinase-Glo TM) Inhibition; Luciferin 4-monooxygenase (Photuris pensylvanica), Q27757; Kinase-Glo luciferase, ATP luminescence, 8 min; Potency, µM (series often up to 38.3 µM), without a hit: top-dose activity change, negative = inhibition, usual class: inhibitors; 200,000 compounds, 0.28% hits; note: nearly all actives have a fitted effect of over 60% in size
#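 Recombinant Kinase-Glo luciferase, 10 uM ATP (linear range), luciferin; imidazole pH 7.2 / KCl / MgCl2 / Tween / BSA buffer; 8 min RT; luminescence.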
# NPSR antagonist = qHTS Assay for Antagonists of the Neuropeptide S Receptor: cAMP Signal Transduction; Q6W5P4; 220,000 compounds, 1% hits; AID 1461, 2008; CHO-NPSR cells, cAMP TR-FRET, antagonist mode; Potency, µM (highest dose often 38.3 µM), for the others: at the highest dose activity change, negative = inhibition, hits mostly inhibitors; note: nearly all actives have a fitted effect of over 50% in size
# Target sequence (Q6W5P4 whole entry, looked up): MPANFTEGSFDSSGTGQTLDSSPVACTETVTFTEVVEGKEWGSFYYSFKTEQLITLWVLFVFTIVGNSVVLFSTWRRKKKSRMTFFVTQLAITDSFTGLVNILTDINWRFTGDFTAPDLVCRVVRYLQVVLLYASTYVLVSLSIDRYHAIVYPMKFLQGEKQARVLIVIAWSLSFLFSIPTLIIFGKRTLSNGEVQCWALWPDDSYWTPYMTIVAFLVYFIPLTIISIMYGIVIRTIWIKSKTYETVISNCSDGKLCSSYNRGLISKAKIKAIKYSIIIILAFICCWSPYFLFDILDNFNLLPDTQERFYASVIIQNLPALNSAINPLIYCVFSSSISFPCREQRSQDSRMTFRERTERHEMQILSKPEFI
# Tau fluor counter = Counterscreen qHTS for Inhibitors of Tau Fibril Formation, Fluorescence Polarization; tau K18 P301L Alexa594 fluorescence, heparin fibrillization; Potency, µM (top dose mostly 57.7 µM), without a hit: top-dose activity change, negative = decrease; 280,000 compounds, 0.93% hits; AID 1463, 2008; note: nearly all actives have a fitted effect of over 55% in size
#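 Human tau K18 P301L (15 uM unlabeled, 0.24 uM Alexa 594-labeled) in 100 mM sodium acetate pH 7 with 20 uM heparin, 6 hr at 37 C. ThT 30 uM added, 1 hr ambient; Alexa 594 FP and total fluorescence read at 555/632 nm.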
# Tau fibril FP = qHTS for Inhibitors of Tau Fibril Formation, Fluorescence Polarization | K18 P301L tau heparin fibrillization, Alexa594 FP, 6 h | Microtubule-associated protein tau (Homo sapiens), P10636 | 280,000 compounds, 0.39% hits | Potency, µM (titrated, usually from 57.7 µM), for inactives: at the top dose activity, negative = inhibition, most hits filed as inhibitors; note: nearly all actives have a fitted effect of over 55% in size
# Target sequence (P10636 561-689 P618L limits assumed): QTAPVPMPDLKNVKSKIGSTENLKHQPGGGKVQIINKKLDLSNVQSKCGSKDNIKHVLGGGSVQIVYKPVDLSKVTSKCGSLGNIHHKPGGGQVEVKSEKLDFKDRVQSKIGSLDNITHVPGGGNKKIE
#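 K18 P301L tau (15 uM unlabeled/0.24 uM Alexa 594-labeled, final) + compound + heparin 20 uM final; 100 mM NaOAc pH 7; 6 hr 37 C; ThT 30 uM final added, 1 hr RT; FP ex 555/em 632 nm.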
# Tau ThT inhib = qHTS for Inhibitors of Tau Fibril Formation, Thioflavin T Binding; Microtubule-associated protein tau (Homo sapiens), P10636; recombinant tau K18 P301L (four-repeat tau fragment), heparin-induced fibrillization, ThT fluorescence; Potency, µM (doses to about 57.4 µM), inactives show at the top dose activity, negative = inhibition, most hits filed as inhibitors; 270,000 compounds, 2.1% hits; AID 1460, 2008; note: nearly all actives have a fitted effect of over 55% in size
#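 Recombinant human tau K18 fragment […] carrying P301L, 15 uM unlabeled plus 0.24 uM Alexa 594-labeled, was fibrillized with 20 uM heparin in 100 mM sodium acetate pH 7 for 6 hr at 37 C; 30 uM ThT fluorescence read after 1 hr.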
# Active calls of the source: *; ? = inconclusive; nt = no result given; ! = not active in a repeat; [ ] = dose if it differs, or a comment. This is a sample that favours compounds with a hit; in the whole collection about 3.3% have one here. Calls come from the whole dose curve; as a rule, active = well fitted curve in the direction sought with a large enough effect; inconclusive = small, poorly fitted or top-dose-only effect, or another doubt; inactive = no such curve, though single readings can be large; an effect the other way counts as inactive or inconclusive. % is set by controls: 0 for no effect and ±100 for the full control effect; potency is the fitted concentration of half-maximal effect.
SMILES,Luc counter,NPSR antagonist,Tau fluor counter,Tau fibril FP,Tau ThT inhib
Oc1ccc(C(c2nnnn2CCc2ccccc2)N2CCN(c3nc4ccccc4s3)CC2)cc1 (stereo not drawn),nt,-53.4%,-27.3%,-15.2%,-12.3%
CCn1c(N)c(C(=O)NCC2CCCO2)sc1=S (stereo not drawn),-7.0%,0.5%[46.1 µM],-15.9%,?,35.5µM*
O=C(/C=C/c1ccncc1)c1cc(Cl)ccc1O,nt,38.0%,?,2.4%,28.2µM*
COC(=O)c1ccccc1NC(=O)COC(=O)c1ccccc1N=Nc1ccc(N(C)C)cc1,-1.7%,1.2%,?,16.6%,4.47µM*
O=C(Nc1cccc([N+](=O)[O-])c1)c1cccc(C(=O)Nc2cccc([N+](=O)[O-])c2)c1,nt,9.7%,?,-6.9%,1.0%
O=c1c(-c2cc(O)c(O)c(O)c2)coc2cc(O)c(O)c(O)c12,-4.4%,nt,?,7.08µM*,3.55µM*
COc1ccc(-c2[nH]c(-c3cccc(OC)c3)nc2SCC(=O)NC2CCCC2)cc1,-8.7%,-20.2%,12.6µM*![quencher],?,?
CC[C@H](C)[C@@H]1NC(=O)c2cc([N+](=O)[O-])cc(I)c2NCC[C@@H](C(N)=O)NC(=O)[C@H](CCCN=C(N)N)NC1=O,-2.6%,6.5%,-9.4%,-7.1%,-10.9%
COc1cc(NC(=O)c2ccco2)c(OC)cc1NC(=O)Nc1ccc(Cl)cc1,11.1%,?,8.91µM*[quencher],12.1%,?
CC(=O)c1ccc(Nc2cc(C)nc3nc(Cc4ccccc4)nn23)cc1,nt,nt,-1.1%,3.2%,0.3%
CCOC(=O)c1ccc(N2C(=O)c3[nH]nc(-c4ccc(OC)cc4)c3C2c2cccc(O)c2)cc1 (stereo not drawn),nt,nt,?,15.8µM*,?
COC(=O)C1=C(C(=O)OC)C(c2cc(Cl)ccc2O)c2sc(=O)[nH]c2S1 (stereo not drawn),1.6%,-9.8%[46.1 µM],?,-13.3%,25.1µM*
O=C(c1ccco1)[C@@H]1[C@@H]2C(=O)N(c3ccc(F)cc3)C(=O)[C@@H]2C2c3ccccc3C=CN21 (stereo partly drawn),-11.6%,-10.2%[46.1 µM],?,?,25.1µM*
CCOC(=O)c1c(N)sc2c(OC)c(Br)ccc12,1.3%,22.6%[46.1 µM],25.1µM*[quencher],5.7%,?
CCOC(=O)C1(C)Oc2ccccc2C(C(=O)OC)=C1C(=O)OC (stereo not drawn),3.6%[39.9 µM],nt,4.4%[81.3 µM],13.5%[81.3 µM],-0.6%[81.4 µM]
Cc1ccccc1Nc1ncc(C#N)c(N)n1,nt,-8.0%,-0.6%,2.6%,-3.5%
Cc1cc(N2CCOCC2)nc2ccc(NC(=S)NCc3ccc4c(c3)OCO4)cc12,-1.3%,-5.3%,14.1µM*[quencher],?,?
CN1CCc2c(sc3c2C(=O)NC(c2ccc(OC(=O)c4ccc(Cl)cc4)cc2)N3)C1 (stereo not drawn),nt,nt,-11.9%,-3.7%,6.31µM*
O=C1C(Cl)=C(Nc2ccc3cn[nH]c3c2)C(=O)c2ccccc21,nt,6.31µM*,1.41µM*[quencher],7.94µM*,1.78µM*
Cc1cc(OCCN2CCCC2)ccc1[N+](=O)[O-],1.4%,13.5%,9.3%,-2.5%,-2.4%
Cc1cccc(CNC(=O)CCCN2C(=O)CCn3nc(-c4cccn4C)cc32)c1,nt,nt,-0.2%,9.9%,3.0%
O=c1oc2ccc(Cl)cc2cc1-c1cn2c(n1)sc1ccccc12,nt,nt,6.0%,8.6%,-7.5%
COc1ccc(Oc2ncc3nc(C)c(=O)n(Cc4ccc(F)cc4)c3n2)cc1,-0.8%,nt,nt,nt,nt
CC(C)=CC[C@@H](O)C1=CC(=O)c2c(O)ccc(O)c2C1=O,nt,nt,?,12.6µM*,4.47µM*
Cc1ccc(Cl)cc1Nc1nc(-c2sc(NC(=O)c3ccccc3)nc2C)cs1,-9.8%,-8.5%[46.1 µM],?,3.2%,?
SMILES,Luc counter,NPSR antagonist,Tau fluor counter,Tau fibril FP,Tau ThT inhib
Cc1cc(C)cc(-n2c3nc4ccccc4nc3c3c(=O)n(Cc4ccco4)cnc32)c1,0.4%,10µM*,1.5%,?,?
Fc1ccc(CSc2nncn3c2cc2occc23)c(Cl)c1,nt,nt,-23.6%,-13.6%,-13.1%
OC[C@@H]1[C@@H](c2ccc(Cl)cc2)C(c2ccc(F)cc2)=NN1c1ccccc1,0.8%[39.9 µM],nt,25.1µM*[quencher],14.0%[81.3 µM],-23.4%[81.4 µM]
CCCc1cc(C(=O)Cc2ccc(F)cc2)c(O)cc1O,-2.5%,-7.4%[46.1 µM],?,-8.9%,-4.8%
CC(C)S(=O)(=O)C1=NSC2=NC(=O)/C(=C\c3ccc(-c4cccc(C(=O)O)c4)o3)C(=N)N21,8.7%,-2.3%,17.3%,10.3%,16.6%
COc1cc(/C=C2\SC(=S)N(Nc3ccccc3)C2=O)ccc1O,-10.2%,-33.2%,28.2µM*[quencher],11.1%,11.2µM*
CC(C)c1ccc(NC(=S)NCc2ccc3c(c2)OCO3)cc1,-3.1%,-4.9%,?,-11.5%,-12.3%
N=C1/C(=C\c2ccc(SCc3ccco3)o2)C(=O)N=C2SC=NN12,-7.3%,-26.8%[46.1 µM],-7.8%,-7.1%,6.31µM*
O=C(c1ccc(NC(=O)C2(c3ccccc3)CCCC2)cc1)N1CCOCC1,nt,-6.1%,-30.4%,-7.0%,nt
O=C(CSc1nnc(-c2ccncc2)n1-c1ccccc1)Nc1ccc(Br)cc1,nt,nt,-3.7%,?,2.0%
CCc1nnc(NC(=O)c2ccc3ccccc3n2)s1,?,-44.1%,4.1%,7.7%,?
CCN(CCO)c1ccc(NC(=S)Nc2cccc(S(=O)(=O)N(C)C)c2)cc1,2.0%,-10.7%,?,?,14.1µM*
O=C1C2C3C=CC(C3)C2C(=O)N1CCCCCCN1C(=O)C2C3C=CC(C3)C2C1=O (stereo not drawn),11.2µM*,-33.2%,5.0%,-13.6%[2.34 µM],4.8%
Cc1ccccc1C(=O)Nc1nc(-c2ccc(Br)cc2)ns1,nt,nt,-18.6%,?,0.4%
CCC(C)NC(=O)/C=C1\Sc2ccccc2NC1=O (stereo not drawn),1.0%,-7.7%,-2.6%,0.2%,-0.8%
O=C(NC1CC(=O)N(c2cccc(F)c2)C1)c1ccc(Br)o1 (stereo not drawn),nt,nt,1.7%,1.4%,3.7%
Cc1ccc(/C=C/C(=O)Nc2ccc3nc(N4CCC(C)CC4)cc(C)c3c2)cc1,nt,nt,6.31µM*[quencher],0.0%,2.51µM*
CCN(C(=O)c1coc(=O)c(Br)c1)c1ccc2c(c1)OCO2,-5.2%,-23.9%[46.1 µM],?,?,22.4µM*
CCOC(=O)c1c(Nc2ccc(C)cc2)nnc(-c2ccccc2)c1-c1ccccc1,nt,nt,-12.1%,-4.9%,?
COc1cc(CNC(=O)C2CCCCN2S(=O)(=O)c2ccc(F)cc2)cc(OC)c1OC (stereo not drawn),nt,nt,-12.3%,-1.2%,-10.8%
NC(=O)[C@@H]1[C@@H]2C(=O)N(c3ccc(F)cc3)C(=O)[C@@H]2[C@H]2C=Cc3ccccc3N21,nt,-29.0%,-25.3%,?,14.1µM*
O=C(Nc1ccc(OC(F)F)c(Cl)c1)Nc1ccc2c(c1)OCO2,-0.5%,-9.3%[46.1 µM],5.01µM*[quencher],12.8%,?
